# In PubChem BioAssay AID1259415 (National Center for Advancing Translational Sciences (NCATS), 2018):
# Hit rate of the full screen: of about 410,000 compounds, about 18,000 (4.4%) were called active. Another 7% or so got no clear call; they are omitted. Shown is part of a subset that was picked to be rich in actives. A number with no mark means an inactive call. Rule as the data show it: active = activity change below about -60%; inconclusive = no clear call, values can overlap the other calls; inactive = above about -39%.
# Assay: qHTS Assay for inhibitors of the human cytomegalovirus (HCMV)
# Conditions: HFF cells, HCMV-luciferase reporter, 72 h; at 57.5 µM; active compounds read low
# Method in brief: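 Luciferase read-out from HCMV-luciferase-infected HFFs (MOI 1 PFU/cell) 72 h post infection at 37C; compounds added after 16 h cell attachment; activity normalized between buffer-only basal and Salinomycin (10uM) inhibitor controls.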
# % is scaled to controls: 0 for no effect and ±100 for the full control effect.
row,SMILES,"activity change, negative = inhibition"
1,COC(=O)c1ccc(C(=O)NC2CC(C)(C)Cc3c2cnn3-c2ccc(F)cc2)nc1 (stereo not given),29.8%
2,O=C(NCCc1ccccc1)c1cnc2sc(N3CCCC3)nn2c1=O,-22.6%
3,Cc1ccc(N2CC(C(=O)Nc3ccc(N(C)C)cc3)CC2=O)cc1Cl (stereo not given),1.89%
4,COc1cc2nc(SCC(=O)Nc3ccccc3F)n3nc(-c4ccccc4)nc3c2cc1OC,-6.09%
5,COc1ccc(OCCCn2c(C3CC(=O)N(c4ccc(F)cc4)C3)nc3ccccc32)cc1 (stereo not given),-13%
6,CC1=NN(Cc2ccccc2)C(=O)/C1=C/c1ccc(N(C)C)cc1,-61.8% (active)
7,CCN1CCN(c2ncnc3c2cnn3-c2ccc(C)c(C)c2)CC1,-1.25%
8,Cc1ccc(OCCC(=O)Nc2ccc(S(=O)(=O)Nc3nccs3)cc2)cc1,-11.9%
9,O=C(O)C1CSC(c2cccnc2)N1 (stereo not given),-2.83%
10,Cc1ccn(CC(=O)NC2CCCN(Cc3ccccc3F)C2)n1 (stereo not given),-8.34%
11,CCC(=O)c1ccc(OCC(O)CN2C(=O)NC(C)(C)C2=O)cc1 (stereo not given),-18.3%
12,CCc1ccc(NC(=O)Cn2c(=O)n(CCC(=O)NCc3ccc4c(c3)OCO4)c(=O)c3ccccc32)cc1,7.9%
13,COc1cc(Cn2c3ccc(NC(=O)CC(C)c4ccccc4)cc3c(=O)n2C)ccc1F (stereo not given),-10.4%
14,O=C(NNC(=S)NC(=O)c1cn(-c2ccccc2)nc1-c1ccccc1)c1ccncc1,21.1%
15,CCOc1ccc(N(C)S(=O)(=O)c2cc(-c3cnc(C)o3)ccc2OC)cc1,-20.5%
16,Cc1cccc(N(CC(O)CN(C)C)S(=O)(=O)c2ccccc2)c1 (stereo not given),-26.4%
17,CC(=O)Nc1cc(C(=O)NCc2ccc(F)cc2Cl)ccc1Sc1ccc(Cl)cc1,5.5%
18,Cc1cc(C)nc(N2C(=O)CC(Cc3ccccc3)C2=O)n1 (stereo not given),-1.22%
19,COc1cccc(-c2nc3ccc(N4CCN(C)CC4)cc3[nH]2)c1,-68.2% (active)
20,Cc1nn(C(C)C(=O)NCCC2=CCCCC2)c(=O)c2nn(-c3ccccc3)c(C)c12 (stereo not given),-28.7%
21,COc1ccc(NC(=O)CN2C(=O)C(c3ccccc3)=NC23CCCCCC3)cc1OC,-13.9%
22,Cc1ccc2nc(COc3ccccc3NC(=O)Nc3ccc(F)c(Cl)c3)cc(=O)n2c1,9.77%
23,CCOC(=O)Nc1ccc2c(c1)N(C(=O)CCCl)c1ccccc1[S@]2=O,-102% (active)
24,COC(=O)c1cc(NC(=O)CCS(=O)(=O)c2cc(Br)cc3c2N(C(=O)C2CC2)CC3)cc(C(=O)OC)c1,3.41%
25,COC(=O)N(NC(=O)C(O)(C(C)C)C(C)C)c1ccccc1,2.98%
26,CC(C)c1ccc(NC(=O)c2ccc3c(O)c(S(=O)(=O)c4ccccc4)c(=O)[nH]c3c2)cc1,2.46%
27,COc1cc(NC(=O)c2noc3c2CSc2ccccc2-3)cc(OC)c1OC,40.1%
28,COc1ccc(Cl)cc1NC(=O)CCn1c(=O)c2cccn2c2ccccc21,4.3%

row,SMILES,"activity change, negative = inhibition"
1,COc1ccc(OCC(O)CNC(=O)Nc2ccc(Cl)cc2)cc1 (stereo not given),-6.88%
2,Cc1cc(C)n(CCC(=O)N2CCN(S(=O)(=O)c3ccc(C)c(C)c3)CC2)n1,-15.9%
3,CCCc1cc(=O)oc2c(C)c(O)c(CN3CCCCC3)cc12,-20.3%
4,COCCNC(=O)CSc1c(C)cnc2c1c(=O)n(C)c(=O)n2C,8.83%
5,COc1ccc(S(=O)(=O)N2CCCC(C(=O)Nc3ccc(NC(=O)c4ccccn4)cc3)C2)cc1 (stereo not given),62.8%
6,c1nnc2c3c4c(sc3ncn12)CCC4,-65.9% (active)
7,O=C(c1cc(C(=O)N2CCN(c3ccc(F)cc3)CC2)cc([N+](=O)[O-])c1)N1CCN(c2ccc(F)cc2)CC1,-66.2% (active)
8,CCOC(=O)CNC(=O)CN1C(=O)CCSc2ccccc21,55.2%
9,O=C(NCc1ccc2c(c1)CCN2C(=O)c1ccccc1)Nc1cc(F)ccc1F,-84.8% (active)
10,COc1ccc(C(=O)NCC(c2ccco2)N2CCc3ccccc32)cc1OC (stereo not given),-5.62%
11,Oc1ccc(-c2nc3ccc(Cl)cn3c2Nc2ccc3c(c2)OCO3)cc1,12.9%
12,CCOC(=O)CN1C(=O)C(O)(CC(=O)c2ccccn2)c2ccccc21 (stereo not given),12.1%
13,CCN(CC(=O)Nc1c(F)cccc1F)C(=O)c1cnc(C)cn1,-12.6%
14,Cc1nn(C(C)C(=O)Nc2ccc(C(C)C)cc2)c(=O)c2c1sc1ccccc12 (stereo not given),-9.99%
15,Cc1cccc(C2CC(=O)Oc3c2c(=O)n(C)c2ccccc32)c1 (stereo not given),18.7%
16,Clc1ccc(Cn2ncc3c(NCc4cccnc4)ncnc32)cc1,-72.2% (active)
17,COn1c(-c2ccc(Cl)cc2Cl)nc2ncccc21,-63.6% (active)
18,COc1cc(Cl)cc(C2NC(=O)NC(C)=C2C(=O)NCc2ccccc2)c1O (stereo not given),3.06%
19,Cc1ccc(C)c(-n2nnnc2SCC(=O)c2c(N)n(C)c(=O)n(C)c2=O)c1,-19.3%
20,C/C(=N/NC(=O)c1ccc(Br)o1)c1ccc(C)o1,80.2%
21,O=S(=O)(NCCc1ccc(Cl)cc1)c1cccs1,-79.1% (active)
22,COc1cccc(N2CCN(C(=O)CCCCCn3c(=O)[nH]c4ccccc4c3=O)CC2)c1,-7.41%
23,CC(C)(C)N1C(=O)c2c(C(=O)OCc3ccccc3)[nH]c(-c3ccccc3)c2C1=O,-12.2%
24,C=CCNC(=S)N/N=C/c1ccc(C)s1,0% (active)
25,CC(C)C12CN3CC(C(C)C)(CN(C1)C3c1ccc(OCc3ccccc3)cc1)C2=O (stereo not given),-7.28%
26,O=C(NCc1ccccc1)c1cc(-c2cccc(Cl)c2)on1,21.7%
27,O=C(CCc1nnc2ccc(NCCCN3CCCC3=O)nn12)NCc1ccccc1Cl,0% (active)
